Screening data: PubChem BioAssay, National Center for Advancing Translational Sciences (NCATS)
In the library only some 10% were active in any assay of this set; here they are far more common.
G9a inh = qHTS Assay for Inhibitors of Histone Lysine Methyltransferase G9a; Histone-lysine N-methyltransferase EHMT2 (Homo sapiens), Q96KQ7; G9a H3K9 monomethylation, AlphaScreen, 2 h; Potency, µM (doses to about 102 µM), usual class: inhibitors; 350,000 compounds, 8.8% hits; note: nearly all actives have a fitted effect of over 75% in size
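Using a bead-based AlphaScreen, monomethylated H3K9 product from 2 h room-temperature reactions (G9a 20 nM, peptide 500 nM, SAM 20 uM) was detected with 0.5 ug/mL rabbit anti-H3K9me1 antibody.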
PLK1 PBD inh = qHTS for Inhibitors of PLK1-PDB (polo-like kinase 1 - polo-box domain): Primary Screen | AID 720504, 2013 | Plk1 PBD binding of FITC phosphopeptide, fluorescence polarization | Potency, µM, most hits filed as inhibitors | 360,000 compounds, 2.8% hits | Serine/threonine-protein kinase PLK1 (Homo sapiens), P53350; note: series mostly up to about 57 µM; nearly all actives have a fitted effect of over 65% in size
Target sequence (P53350 whole entry, looked up, the tested form may be a part): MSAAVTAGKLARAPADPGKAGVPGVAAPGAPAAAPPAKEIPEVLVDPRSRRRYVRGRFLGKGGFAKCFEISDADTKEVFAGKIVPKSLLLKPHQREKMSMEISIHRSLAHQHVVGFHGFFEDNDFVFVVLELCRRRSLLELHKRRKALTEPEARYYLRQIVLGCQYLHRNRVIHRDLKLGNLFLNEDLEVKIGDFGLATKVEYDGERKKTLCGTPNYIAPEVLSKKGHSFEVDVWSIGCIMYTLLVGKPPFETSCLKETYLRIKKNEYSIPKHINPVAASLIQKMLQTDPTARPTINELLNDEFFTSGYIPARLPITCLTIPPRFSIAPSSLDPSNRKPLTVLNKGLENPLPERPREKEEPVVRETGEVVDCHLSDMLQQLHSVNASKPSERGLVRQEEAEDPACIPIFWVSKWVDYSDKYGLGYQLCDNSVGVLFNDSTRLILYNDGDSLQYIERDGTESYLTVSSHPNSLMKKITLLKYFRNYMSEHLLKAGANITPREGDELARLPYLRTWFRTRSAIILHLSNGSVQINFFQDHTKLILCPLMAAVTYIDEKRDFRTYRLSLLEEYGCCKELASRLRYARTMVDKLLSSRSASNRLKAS
VDR inhibitor = Inhibitors of the vitamin D receptor (VDR): qHTS; Vitamin D3 receptor (Homo sapiens), P11473; VDR-SRC2-3 peptide fluorescence polarization, 2 h; Potency, µM, most hits filed as inhibitors; 400,000 compounds, 0.93% hits; AID 504847, 2011
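VDR–SRC2-3 interaction, FP format. Cmpds 23 nl via pintool, brief spin, 2 h ambient incubation.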
Mm-Cpn inhibitor = Inhibitors of TCP-1 ring complex (TRiC) of Methanococcus maripaludis (MmCpn): qHTS; purified Mm-Cpn ATPase, ADP Transcreener TR-FRET; Potency, µM (highest dose often 76.9 µM), most hits filed as inhibitors; 330,000 compounds, 0.031% hits; AID 504842, 2011; note: nearly all actives have a fitted effect of over 80% in size
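Eu-cryptate anti-ADP/ADP-d2 competition gives a ratio inversely related to ADP. Enzyme at 25 nM was pre-exposed to compound for 10 min, then given 10 uM ATP for 30 min, 37°C throughout.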
Sfp inh = qHTS Assay for Inhibitors of Bacillus subtilis Sfp phosphopantetheinyl transferase (PPTase); 4'-phosphopantetheinyl transferase ffp (Bacillus subtilis), Q9F4F7; 310,000 compounds, 3.5% hits; Potency, µM, hits mostly inhibitors; Biochemical Sfp PPTase activity, qHTS;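 note: the enzyme is Sfp with the accession as filed and its product quenches rhodamine fluorescence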
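Buffer: 50 mM Hepes-Na pH 7.6, 10 mM MgCl2, 0.01% Nonidet P-40, 0.01% BSA. Enzyme 15 nM, pre-exposed to compound 15 min; substrates then added and fluorescence change tracked over 30 min.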
CCT chaperon mod = High-Throughput Screening for Modulators of Cytosolic Chaperonin Activity; purified chaperonin ATPase assay, HTRF ADP detection, 30 min; AID 651819, 2012; activity change, % (no concentration beside the values), hits read low; 360,000 compounds, 0.3% hits; in the data active = activity change below about -30%
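We incubate TRiC, 40 or 20 nM final, with library compounds at 76 uM and 10 uM ATP for 30 min at 37 °C. ADP formed is detected with Transcreener HTRF reagents after 30 min at room temperature.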
A number is an active result; – = inactive; ? = inconclusive; · = no result shown; [ ] = another dose, or the depositor's remark. Unless noted, calls come from the whole dose curve; as a rule, active = well fitted curve in the direction sought with a large enough effect; inconclusive = small, poorly fitted or top-dose-only effect, or another doubt; inactive = no such curve, though single readings can be large; an effect the other way counts as inactive or inconclusive.

SMILES	G9a inh	PLK1 PBD inh	VDR inhibitor	Mm-Cpn inhibitor	Sfp inh	CCT chaperon mod
Cn1nnc(NC(=O)c2cccs2)n1	–	–	–	–	–	–
CCCc1nnc(NC(=O)CCC(=O)N2CCN(CCOc3ccc(C)cc3)CC2)s1	–[12.7 µM]	–	–	–	–	–
CS(=O)(=O)Nc1cccc(-c2nccc(Nc3ccc(F)cc3)n2)c1	–[0.501 µM]	·	?	·	–	·
CCC(=O)NCCC(c1ccco1)c1ccccc1OC (stereo not drawn)	–	–	–	–	11.2µM	–
CCCN1CCN(CCCNC(=O)Cn2nc(C)n3c(cc4cc(F)ccc43)c2=O)CC1	–	30µM	–	–	–	–
O=C(N/N=C\C=C\c1ccco1)C1COc2ccccc2O1 (stereo not drawn)	?	–	–	–	40µM	–
CCN(CC)c1nc2ccccc2c(N)c1-c1ccccc1	2.8µM	–	–	–	79µM	–
Cc1ccc(Nc2ncc(C(=O)N3CCN(c4ccc(F)cc4)CC3)c3ccccc23)cc1Cl	?	·	–	·	·	·
Cn1cnc2cc(NCc3ccccc3O)ccc21	–	–	–	–	–	–
Cc1ccc(NC(=O)CSc2nnc3c(n2)[nH]c2ccccc23)cc1	–	–	–	–	–	–
Cc1ccc(-c2nc3sccn3c2Nc2ccccc2C)cc1	13µM	·	–	·	·	·
C=CCOc1cccc(C2C(C(=O)c3ccco3)=C(O)C(=O)N2Cc2cccnc2)c1 (stereo not drawn)	31.6µM	–	–	–	–	–
CCc1ccc2c(c1)NC(c1ccc(F)cc1)=NC(c1ccncc1)=N2	–	·	–	·	·	·
Cc1ccccc1NC(=O)c1nc(S(C)(=O)=O)ncc1N(Cc1ccco1)Cc1sccc1C	?	·	–	·	·	·
Cc1c(Cl)c(-c2n[nH]c(=S)n2-c2ccc(F)cc2)nn1C	?	–	–	–	–	–
O=C(O)c1ccccc1-c1ccccc1C(=O)Nc1ccccc1	–[12.7 µM]	–	–	–	–	–
CCN1CCN(Cc2c(O)ccc3c2O/C(=C\c2ccc(C)cc2)C3=O)CC1	–	–	–	–	–	–
CCn1nc(C)c(CCN(C)C(=O)Nc2cc(C)cc(C)c2)c1C	–[12.7 µM]	·	–	·	·	·
CCNc1nnc(CSc2nc3ccccc3s2)s1	4.5µM	–	–	–	–	–
CCCCCCCCCCOC(=O)Cn1c(COc2ccccc2OC)[n+](C)c2ccccc21	–	–	–	–	44.7µM	–
O=[N+]([O-])c1ccc(Nc2ccccc2)nc1	–	–	–	–	–	–
CC1CCN(S(=O)(=O)c2ccc3nc(N4CCN(c5ccc(F)cc5)CC4)ccc3c2)CC1	–	·	–	·	·	·
COCCn1nnnc1C(c1ccc(OC)cc1)N1CCC(C)CC1 (stereo not drawn)	–[12.7 µM]	–	–	–	–	–
Cc1cc(N2CCN(C)CC2)nc2ccc(NC(=S)N3CCC4(CC3)OCCO4)cc12	44.7µM	–	–	–	–	–
O=C1CS/C(=N/N=C/c2ccccc2)N1Cc1ccco1	·	–	–	–	?	–
SMILES	G9a inh	PLK1 PBD inh	VDR inhibitor	Mm-Cpn inhibitor	Sfp inh	CCT chaperon mod
CC(=O)Nc1ccc(S(=O)(=O)NNC(=S)NCc2ccco2)cc1	31.6µM	–	–	–	44.7µM	–
CCc1ccc(NC(=O)Cc2c(C(=O)O)c(C)cn2C)cc1	–	·	–	·	·	·
Cc1cccc(OCC(=O)Nc2cc(Cl)ccc2-n2cncn2)c1C	?	–	–	–	·	–
Cc1ccc(S(=O)(=O)C(C#N)c2nc3ccccc3nc2N2CCN(C)CC2)cc1 (stereo not drawn)	?	–	–	–	–	–
CN(C)c1ccnc(-c2ccccc2C(F)(F)F)n1	·	·	–	·	–	·
CCCNC(=O)C1CCC(Cn2c(=O)c3sccc3n(CC(=O)N3CCCC(C)C3)c2=O)CC1 (stereo not drawn)	–	·	–	·	·	·
CC1(C)CC(=O)C(C=Nc2ccccc2C(=O)O)=C(O)C1	–	–	–	–	–	–
Cc1ccc(N2NC(C)(c3cccs3)NC2=S)cc1 (stereo not drawn)	8.9µM	?	?	–	71µM	–
O=C(CCCN1C(=O)/C(=C/c2ccccc2Cl)SC1=S)Nc1cccnc1	–	–	–	–	–	–
COc1ccc(Br)cc1CN1CCN(S(=O)(=O)Cc2ccccc2)CC1	20µM	–	–	–	–	–
Cc1ccc(NC(=O)c2cn3c4c(ccc(Cl)c4c2=O)OC(C)C3)c(C)c1 (stereo not drawn)	–	·	–	·	·	·
COc1ccc(-c2cn3c(n2)sc2cc(C(=O)Nc4cccc(SC)c4)ccc23)cc1	–	·	–	·	·	·
CC(C)Cn1c(-c2ccc(Br)o2)n[nH]c1=S	1.8µM	–	–	–	–	–
Cn1c(-c2ccc3c(c2)OCO3)cnc1NCc1cccc(Cl)c1	28µM	–	–	–	–	–
O=Cc1coc2ccc3ccccc3c2c1=O	50µM	–	?	–	–	–
CN(C)c1ccc(C=C2C=Cc3ccccc32)cc1	·	–	–	·	·	–
CCC12CC3CC(C1)CC(C(=O)Nc1nn[nH]n1)(C3)C2	20µM	–	–	–	–	–
CCC1CO/C(=C(\C(Cl)=C(Cl)Cl)[N+](=O)[O-])N1 (stereo not drawn)	79.4µM	?	–	–	–	–
CNS(=O)(=O)c1cccc(C(=O)OC2CCCCC2=O)c1 (stereo not drawn)	12.6µM	–	–	–	–	–
Cc1ccc(C(=O)N/C(=C\c2ccc(-c3cccc([N+](=O)[O-])c3)o2)C(=O)NCCCN(C)C)cc1	50.1µM	–	–	–	–	–
Cn1c(C(=O)NCCCN2CCN(c3ccc(F)cc3)CC2)cc2c(=O)n(C)c3ccccc3c21	·	–	–	·	·	–
N/C(=N\OS(=O)(=O)c1ccccc1)c1ccncc1	–[0.501 µM]	–	–	–	–	–
O=C1C(=O)N(CCN2CCOCC2)C(c2cccc(Cl)c2)/C1=C(\O)c1ccc2c(c1)OCCO2 (stereo not drawn)	35µM	–	–	–	–	–
CC1=NN(Cc2ccccc2)C(=O)C1C(c1ccccc1)C(C#N)C#N (stereo not drawn)	?	24µM	?	–	–	–
Cc1cc(S(=O)(=O)c2ccc(Cl)cc2)nc(S(=O)(=O)c2ccc(Cl)cc2)c1C#N	·	2.67µM	·	·	·	–
CSc1nsc(SC)c1C(=O)O	45µM	–	–	–	–	–
COc1ccc2nc(C)cc(N/N=C/c3cccc(OC)c3O)c2c1	45µM	–	–	–	?	–
O=S(=O)(Nc1nccs1)c1ccc(F)cc1	·	–	?	–	–	–
COc1ccccc1C(=O)NCc1ccccc1	–	–	–	–	–	–
